# Assay outcomes as filed in PubChem BioAssay.
# Compounds with a hit are over-represented: about 3.4% of the library has one in this group of screens.
# PP5 primary – PP5 (human) phosphatase inhibition; P53041; purified PP5c, OMFP substrate fluorescence; inhibition, % at 6.7 µM; 320,000 tested, 0.18% active; AID 1987;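 active = inhibition above the campaign's mean inhibition across all tested compounds plus 3 SD, cut at about 9.5% in these data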;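 also: 0% = DMSO only and 100% = 100 µM cantharidin control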
# pPAFAH inh – inhibitors of human plasma PAF acetylhydrolase (pPAFAH) | Q13093 | recombinant pPAFAH, FP-rhodamine probe fluorescence polarization | inhibition, % at 3.39 µM | 330,000 tested, 1.5% active | AID 463082;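 active = inhibition above the mean inhibition across the screen plus 3 SD, cut at about 25% in these data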;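 also: inhibitors block binding of the rhodamine activity-based probe so polarization drops; 0% = enzyme with DMSO and 100% = wells lacking pPAFAH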
# PAFAH1B2 FP inh – blocks human PAF acetylhydrolase 1b catalytic subunit 2 | recombinant PAFAH1B2, FP-rhodamine activity probe, fluorescence polarization | inhibition, % at 3.39 µM | 340,000 tested, 1.2% active | AID 492953;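 active = inhibition above the mean of all tested compounds plus 3 SD, cut at about 24% in these data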;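 also: 0% = enzyme with DMSO and 100% = wells lacking PAFAH1B2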
# PAFAH2 inh – inhibitors of human PAFAH2 | recombinant PAFAH2, FP-rhodamine activity probe, fluorescence polarization | inhibition, % at 3.39 µM | 340,000 tested, 0.99% active;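 active = inhibition above the mean over all tested compounds plus 3 SD, cut at about 30% in these data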;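 also: inhibitors block probe labeling of enzyme so polarization drops; 0% = enzyme with DMSO and 100% = wells lacking PAFAH2 protein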
# PP1 counter – counter-screen for PP5 inhibitors: inhibitors of human PP1-alpha; AID 2235; purified PP1alpha, OMFP fluorescence; P62136; inhibition, % at 6.7 µM; 320,000 tested, 0.9% active;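 active = inhibition above the mean inhibition of all tested compounds plus 3 SD, computed separately for each screening campaign, cut at about 15% in these data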
# Target sequence (P62136 whole entry, looked up): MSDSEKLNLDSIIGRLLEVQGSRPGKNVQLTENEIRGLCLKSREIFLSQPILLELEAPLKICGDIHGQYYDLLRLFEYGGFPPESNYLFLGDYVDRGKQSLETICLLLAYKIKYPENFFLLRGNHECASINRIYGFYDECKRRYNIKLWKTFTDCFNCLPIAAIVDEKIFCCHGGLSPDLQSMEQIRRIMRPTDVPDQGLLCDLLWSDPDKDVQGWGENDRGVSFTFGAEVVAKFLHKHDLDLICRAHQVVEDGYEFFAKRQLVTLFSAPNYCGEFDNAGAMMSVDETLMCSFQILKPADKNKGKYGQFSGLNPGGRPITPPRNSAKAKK
# PAFAH1B3 FP inh – inhibitors of human PAFAH1B3. Q15102. recombinant PAFAH1B3, FP-rhodamine probe, fluorescence polarization. inhibition, % at 3.39 µM. 340,000 tested, 0.28% active;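 active = inhibition above the screen-wide average of all tested compounds plus 3 SD, cut at about 25% in these data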;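 also: 0% = enzyme with DMSO only and 100% = wells lacking PAFAH1B3 protein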
# Target sequence (Q15102 whole entry, looked up): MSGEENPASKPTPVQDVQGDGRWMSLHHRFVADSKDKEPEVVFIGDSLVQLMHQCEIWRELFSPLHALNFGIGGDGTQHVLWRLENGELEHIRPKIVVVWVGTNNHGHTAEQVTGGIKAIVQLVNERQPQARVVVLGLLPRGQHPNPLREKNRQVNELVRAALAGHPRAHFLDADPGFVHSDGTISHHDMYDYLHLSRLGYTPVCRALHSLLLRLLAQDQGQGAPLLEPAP
# pPAFAH confirm – confirmation of human plasma PAF acetylhydrolase (pPAFAH) inhibitors; shares compounds with pPAFAH inh; recombinant pPAFAH, FP-Rh probe fluorescence polarization; inhibition, % at 3.39 µM; 2,300 tested, 72% active;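 active = mean inhibition of the triplicate above the hit cutoff set for the earlier primary screen, cut at about 25% in these data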;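 also: 0% = enzyme with DMSO and 100% = wells lacking pPAFAH enzyme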
# Numbers without * were called inactive; · = no result shown.
SMILES,PP5 primary,pPAFAH inh,PAFAH1B2 FP inh,PAFAH2 inh,PP1 counter,PAFAH1B3 FP inh,pPAFAH confirm
Cc1[nH]n(-c2ccccc2)c(=O)c1/C=N/NC(=O)c1ccc(O)cc1O,0,11,12,-1,0,18,·
COc1ccc(C2CC(=O)CC(=O)C2n2cncn2)cc1 (stereo unspecified),1,2,1,-6,-2,9,·
COc1ccc2noc3c2c1C(=O)c1ccccc1-3,-65,38*,20,38*,-69,25,25*
CCOC(=O)c1sc(NC(=O)c2cccc(S(=O)(=O)N3CCN(C)CC3)c2)cc1C,1,0,-4,1,4,6,·
CCN=c1scc(C)n1/N=C/c1ccc(O)c(O)c1O,3,46*,0,13,6,9,11
O=C(CNC(=O)C12CC3CC(CC(C3)C1)C2)Nc1ncccc1O,2,4,21,-4,-6,2,·
COc1ccc(C(C(=O)NCC2CCCO2)N(Cc2cccs2)C(=O)c2snc(C(N)=O)c2N)cc1OC (stereo unspecified),-3,38*,5,6,-6,0,5
CCc1ccccc1NC(=O)NC1CCCCCCC1,·,·,6,3,·,3,·
O=C(COC(=O)C12CC3CC(CC(Br)(C3)C1)C2)N1CCOCC1,-1,5,6,1,-3,7,·
CC(C)c1ccc(C(C(C(=O)c2ccccc2)N2CCOCC2)N2CCOCC2)cc1 (stereo unspecified),·,·,8,1,·,2,·
CCCCCCc1c(C)c2ccc(OCC(=O)N[C@@H](Cc3ccccc3)C(=O)O)cc2oc1=O,5,38*,13,16,1,7,21
Cc1ccc(NS(=O)(=O)c2ccc(NC(=O)CN(c3cc([N+](=O)[O-])ccc3C)S(C)(=O)=O)cc2)c(C)c1,3,42*,-24,-62,3,-39,51*
COc1ccccc1NC(=O)c1cc2cc(Br)ccc2cc1O,5,42*,14,0,3,29*,45*
CCN(CC)S(=O)(=O)c1cc(NC(=O)c2ccc(-n3cncn3)c([N+](=O)[O-])c2)ccc1C,3,7,1,-10,-1,1,·
O=C(CSc1nc2nn(-c3ccccc3)c(=O)c-2c2n1CCCCC2)c1ccc(O)c(O)c1,5,71*,9,85*,6,29*,86*
Cn1c2ccccc2c2cc(/C=N/NC(=O)c3cc(O)ccc3O)ccc21,1,57*,30*,24,14,59*,28*
COc1ccc(S(=O)(=O)N2CCN(C(=O)c3ccc4ccccc4n3)CC2)cc1,1,-2,2,-1,1,5,·
CC(C)(C)c1nc2scc(-c3ccc(Br)cc3)c2c(=O)o1,3,1,0,5,-7,11,·
C#CCN1C=C(C(=O)OCC)C(C)N(Cc2ccccc2I)S1(=O)=O (stereo unspecified),·,11,3,2,·,4,·
Cc1nn(-c2cccc(C(F)(F)F)c2)c(Cl)c1/C=N/Nc1cccc(C(=O)O)c1,4,35*,6,-1,3,6,35*
CCOC(=O)Cc1csc(SCC(=O)Nc2sc3c(c2C(N)=O)CCC3)n1,1,37*,7,19,-4,20,19
O=C1C2CCCN2C(=O)N1CCCCN1CCN(c2ccccc2)CC1 (stereo unspecified),-1,9,3,-108,-2,3,·
O=c1cc(CSc2ccc(Cl)cc2)[nH]c2[nH]n(-c3ccccc3)c(=O)c12,0,43*,45*,33*,7,6,27*
Cc1ccnc(NCc2ccccc2O)c1,-1,41*,1,4,-2,7,1
C1CCC(c2nn3c(-c4n[nH]c5c4CCC5)nnc3s2)CC1,2,9,-1,10,1,-1,·
SMILES,PP5 primary,pPAFAH inh,PAFAH1B2 FP inh,PAFAH2 inh,PP1 counter,PAFAH1B3 FP inh,pPAFAH confirm
Cc1cc(NC(=O)CSc2sc3c(O)cc(=O)[nH]c3c2C#N)ccc1Br,-2,52*,7,-5,9,9,27*
O=C(CSc1nnc(NC(=O)c2cccc(Cl)c2)s1)NCC1CCCO1 (stereo unspecified),4,1,9,-3,-2,7,·
CC(O)(CC(=O)CC(=O)c1ccccc1)c1ccccc1 (stereo unspecified),·,·,-2,6,·,1,·
CCOc1cc(CNc2ccc(O)cc2)cc(Br)c1OCc1ccccc1F,8,43*,6,8,1,18,20
CC(=O)Nc1ccc(C=NNc2ccc(S(=O)(=O)Nc3ccccc3C(=O)O)cc2[N+](=O)[O-])cc1,·,64*,26*,29,·,27*,66*
COc1cc2[nH]c3c(N4CCN(c5ccc(Cl)cc5)CC4)ncnc3c2cc1OC,4,62*,12,1,2,38*,54*
O=S1(=O)N[C@@H](Cc2ccccc2)COc2cc(Br)ccc21,·,11,2,2,·,8,·
Cc1ccc(S(=O)(=O)N2CCC(=O)N(C(COCc3ccccc3)Cc3ccccc3)CC2)cc1 (stereo unspecified),5,-1,19,8,2,1,·
CCN(CC)CCC=C(c1cccs1)c1cccs1,·,·,0,0,·,4,·
O=Cc1ccc(OCc2cn(CC(=O)c3ccc(O)cc3)nn2)cc1,·,·,3,-1,·,-1,·
Cc1cc(O)c(C=O)c2c1C(=O)Oc1c(CO)c(O)c3c(c1O2)C(O)OC3=O (stereo unspecified),2,89*,3,48*,36*,33*,27*
CCc1ccccc1NC(=O)c1ccc(NS(C)(=O)=O)cc1,2,5,·,·,-5,·,·
CCOC(=O)c1sc(N/N=C/c2cc(Br)c(O)c(OC)c2)nc1C,4,35*,0,12,-2,13,26*
COc1ccccc1C(=O)NCC(=O)OCC(=O)Nc1ccc2[nH]c(=O)[nH]c2c1,1,39*,3,-5,0,3,1
C/C(=N\NC(=O)c1cc2ccccc2cc1O)c1ccc2c(c1)OCO2,1,55*,7,9,6,-2,6
C/C(=N\NC(=O)c1cc(O)ccc1O)c1cccc(NC(=O)c2ccc(Cl)cc2)c1,0,46*,10,9,7,18,21
COc1ccc(C(=O)COC(=O)C(CCSC)NC(=O)COc2ccccc2)cc1 (stereo unspecified),-1,4,-1,0,-2,4,·
CCCn1nc([N+](=O)[O-])c(C(C#N)c2nc3ccccc3s2)c(Cl)c1=O (stereo unspecified),8,56*,15,60*,13,14,51*
